Laboratory results from PubChem BioAssay (NCATS).
Results filed as inconclusive are left out. Calls of active or inactive are those of the source. Calls follow the shape of the dose curve; as a rule, active = well fitted curve in the direction sought with a large enough effect; inconclusive = small, poorly fitted or top-dose-only effect, or another doubt; inactive = no such curve, though single readings can be large; an effect the other way counts as inactive or inconclusive.

How the values were obtained:
WaGa = assay: qHTS assay to identify novel small-molecules to repurpose for Merkel cell carcinoma treatment (AID 1296009); settings: MCC and control cell lines, CellTiter-Glo viability, 72 h; series mostly up to 46 µM; also: nearly all actives have a fitted effect of over 60% in size
Method in brief: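 Cells were treated for 72 hr at 37 degree celsius with compounds in 8- or 11-point dose response. Viability was read by CellTiter-Glo luminescence, normalized to no-cell (cytotoxicity) and DMSO controls.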

C33A = assay: Primary qHTS to identify gynecologic anti-cancer compounds using libraries of approved drugs and bioactive compounds (AID 1345084); settings: Gynecologic cancer cell panel viability, ATPlite luminescence, 48 h; series mostly up to 57.5 µM; also: nearly all actives have a fitted effect of over 55% in size
Method in brief: (§1)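 Cell viability after 48 h drug treatment, ATPlite luminescence readout; five doses.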

CAOV3 = assay: as above; settings: Gynecologic cancer cell panel viability, ATPlite luminescence, 48 h; series mostly up to 57.5 µM
Method in brief: as §1

CASKI = assay: as above; settings: Gynecologic cancer cell panel viability, ATPlite luminescence, 48 h; series mostly up to 57.5 µM
Method in brief: as §1

Es-2 = assay: as above; settings: Gynecologic cancer cell panel viability, ATPlite luminescence, 48 h; series mostly up to 57.5 µM
Method in brief: as §1

HeLa = assay: as above; settings: Gynecologic cancer cell panel viability, ATPlite luminescence, 48 h; series mostly up to 57.5 µM
Method in brief: as §1

Hek293T = assay: as above; settings: Gynecologic cancer cell panel viability, ATPlite luminescence, 48 h, control line for the selectivity index; series mostly up to 57.5 µM
Method in brief: as §1

JEG-3 = assay: as above; settings: Gynecologic cancer cell panel viability, ATPlite luminescence, 48 h; series mostly up to 57.5 µM
Method in brief: as §1

OV90 = assay: as above; settings: Gynecologic cancer cell panel viability, ATPlite luminescence, 48 h; series mostly up to 57.5 µM
Method in brief: as §1

PA-1 = assay: as above; settings: Gynecologic cancer cell panel viability, ATPlite luminescence, 48 h; series mostly up to 57.5 µM
Method in brief: as §1

Measured: Potency

Nc1ccc(C(=O)Oc2ccccc2)c(O)c1
inactive: all assays above

O=c1[nH]c2cc(C(F)(F)F)c(N3CCOCC3)cc2n(CP(=O)(O)O)c1=O
inactive: all assays above

COc1nccnc1NS(=O)(=O)c1ccc(N)cc1
inactive: all assays above

c1ccc2[nH]ccc2c1
inactive: all assays above

CC(=O)NCc1c(I)c(NC(C)=O)c(I)c(C(=O)O)c1I
inactive: all assays above

CC(=O)SC[C@@H](Cc1ccccc1)C(=O)NCC(=O)OCc1ccccc1
inactive: all assays above

CCOc1cc(NC(C)=O)ccc1C(=O)OC
inactive: all assays above

O=c1[nH]cnc2nc[nH]c12
inactive: all assays above

NS(=O)(=O)c1cc2c(cc1C(F)(F)F)NCNS2(=O)=O
inactive: all assays above

C=CCN1C[C@H](C(=O)N(CCCN(C)C)C(=O)NCC)C[C@@H]2c3cccc4[nH]cc(c34)C[C@H]21
inactive: all assays above

CC(=O)N[C@@H](CC(C)C)C(=O)O
inactive: all assays above

Cc1cc(OI)c(C(C)C)cc1-c1cc(C(C)C)c(OI)cc1C
inactive: all assays above

CCN1CC(CCN2CCOCC2)C(c2ccccc2)(c2ccccc2)C1=O (stereo not given)
inactive: all assays above

NC(N)=NS(=O)(=O)c1ccc(N)cc1
inactive: all assays above

Cc1ccccc1N=Nc1ccc(N=Nc2c(O)ccc3ccccc23)c(C)c1
inactive: all assays above

CCOC(=O)c1cccnc1
inactive: all assays above

O=C(Cn1ccnc1[N+](=O)[O-])NCCO
inactive: all assays above

O=C(O)c1ccccc1OP(=O)(O)O
inactive: all assays above

Cc1ccc(S(=O)(=O)NC(=O)NC2CCCCCCC2)cc1
inactive: all assays above

Cn1c([N+](=O)[O-])cnc1COC(N)=O
inactive: all assays above

CCN(CC)CCc1nc(-c2ccccc2)no1
inactive: all assays above

COc1ccc(Cc2cnc(N)nc2N)cc1OC
inactive: all assays above

O=C(/C=C/c1ccc(O)c(O)c1)O[C@@H]1C[C@@](OC(=O)/C=C/c2ccc(O)c(O)c2)(C(=O)O)C[C@@H](O)[C@@H]1O
inactive: all assays above
